# Data reported in the supplement of paper PMC10849652.
# Targets with a hit are over-represented here; the source holds about 8,800 in all. About 0.5% of all pairs of compound and target were hits. Unmarked numbers belong to inactive results.
# Assays:
# Experiment in all cases: log2 fold change, soluble protein after heating vs DMSO (PISA); higher = thermal stabilisation; K562 lysate, 10 uM; active = over 0.2 and 3.5 SD of the protein, either way, in both replicates (recomputed)
# lapatinib = compound: CS(=O)(=O)CCNCc1ccc(-c2ccc3ncnc(Nc4ccc(OCc5cccc(F)c5)c(Cl)c4)c3c2)o1 [lapatinib]
# Outline: (§1)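 K562 pellets were dounce-homogenised in PBS pH 7.4 containing 1 mM MgCl2, and the crude extract, at 1 mg/mL protein, was exposed to 10 μM compound for 30 min. Aliquots were heated for 3 min across 48°C-58°C, pooled, brought to 0.5% NP-40 at 4°C and spun at 21,000xg for 90 min, with the supernatant taken as soluble protein. TMTpro 16plex LC-MS/MS with equalised channel sums quantified that protein. Values are log-two fold changes in thermal stability relative to solvent controls, taken from duplicates.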
# pictilisib = compound: CS(=O)(=O)N1CCN(Cc2cc3nc(-c4cccc5[nH]ncc45)nc(N4CCOCC4)c3s2)CC1 [pictilisib]
# Outline: as §1
# crizotinib = compound: C[C@@H](Oc1cc(-c2cnn(C3CCNCC3)c2)cnc1N)c1c(Cl)ccc(F)c1Cl [crizotinib]
# Outline: as §1
# [1] = compound: C[C@H](C1=CC=C(C=C1)C(=O)NC2=C3C=CNC3=NC=C2)N
# Outline: as §1
# duvelisib = compound: C[C@H](Nc1ncnc2nc[nH]c12)c1cc2cccc(Cl)c2c(=O)n1-c1ccccc1 [duvelisib]
# Outline: as §1
# gandotinib = compound: Cc1cc(Nc2cc(CN3CCOCC3)c3nc(C)c(Cc4ccc(Cl)cc4F)n3n2)n[nH]1 [gandotinib]
# Outline: as §1
# tozasertib = compound: Cc1cc(Nc2cc(N3CCN(C)CC3)nc(Sc3ccc(NC(=O)C4CC4)cc3)n2)n[nH]1 [tozasertib]
# Outline: as §1
# doramapimod = compound: Cc1ccc(-n2nc(C(C)(C)C)cc2NC(=O)Nc2ccc(OCCN3CCOCC3)c3ccccc23)cc1 [doramapimod]
# Outline: as §1
# bafetinib = compound: Cc1ccc(NC(=O)c2ccc(CN3CC[C@H](N(C)C)C3)c(C(F)(F)F)c2)cc1Nc1nccc(-c2cncnc2)n1 [bafetinib]
# Outline: as §1
# [2] = compound: Cc1cccc(CC(=O)N2CCc3c2ccc(-c2cn(C)c4ncnc(N)c24)c3F)n1
# Outline: as §1
# UniProt Q7Z3E2, sequence (Q7Z3E2 whole entry, looked up): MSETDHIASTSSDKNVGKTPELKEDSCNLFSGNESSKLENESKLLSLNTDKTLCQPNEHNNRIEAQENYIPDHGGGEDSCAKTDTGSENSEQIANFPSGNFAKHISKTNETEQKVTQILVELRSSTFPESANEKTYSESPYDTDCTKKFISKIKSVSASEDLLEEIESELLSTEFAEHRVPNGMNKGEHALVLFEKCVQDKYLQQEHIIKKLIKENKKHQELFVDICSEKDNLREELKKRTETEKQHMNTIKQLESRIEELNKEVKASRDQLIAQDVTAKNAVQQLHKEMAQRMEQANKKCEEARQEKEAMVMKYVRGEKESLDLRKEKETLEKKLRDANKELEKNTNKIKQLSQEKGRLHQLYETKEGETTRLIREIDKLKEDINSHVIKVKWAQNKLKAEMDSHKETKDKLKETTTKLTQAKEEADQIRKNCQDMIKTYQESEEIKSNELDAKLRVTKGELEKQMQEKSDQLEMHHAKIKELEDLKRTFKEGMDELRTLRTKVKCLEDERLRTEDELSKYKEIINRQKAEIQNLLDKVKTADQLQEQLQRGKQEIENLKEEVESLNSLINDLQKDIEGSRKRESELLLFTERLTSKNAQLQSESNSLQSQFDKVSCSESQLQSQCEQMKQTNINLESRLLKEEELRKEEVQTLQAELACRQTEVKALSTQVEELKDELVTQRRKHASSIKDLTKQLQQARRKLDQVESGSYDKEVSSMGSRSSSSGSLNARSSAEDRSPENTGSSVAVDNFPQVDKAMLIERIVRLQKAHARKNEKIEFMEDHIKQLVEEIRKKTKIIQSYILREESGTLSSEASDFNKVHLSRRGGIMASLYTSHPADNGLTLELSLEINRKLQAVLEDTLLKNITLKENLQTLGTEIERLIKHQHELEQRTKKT
# UniProt Q9H3Q1, sequence (Q9H3Q1 whole entry, looked up): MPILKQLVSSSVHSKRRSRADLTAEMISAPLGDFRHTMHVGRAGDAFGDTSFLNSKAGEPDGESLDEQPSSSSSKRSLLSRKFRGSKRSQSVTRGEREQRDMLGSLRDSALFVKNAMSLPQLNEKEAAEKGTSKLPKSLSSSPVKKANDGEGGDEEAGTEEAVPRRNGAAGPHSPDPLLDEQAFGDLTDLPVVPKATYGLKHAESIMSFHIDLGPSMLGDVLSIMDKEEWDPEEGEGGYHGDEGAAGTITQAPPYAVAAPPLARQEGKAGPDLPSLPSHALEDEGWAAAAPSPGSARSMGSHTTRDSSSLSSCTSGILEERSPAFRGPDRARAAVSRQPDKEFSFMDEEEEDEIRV
# UniProt Q8N4J0, sequence (Q8N4J0 whole entry, looked up): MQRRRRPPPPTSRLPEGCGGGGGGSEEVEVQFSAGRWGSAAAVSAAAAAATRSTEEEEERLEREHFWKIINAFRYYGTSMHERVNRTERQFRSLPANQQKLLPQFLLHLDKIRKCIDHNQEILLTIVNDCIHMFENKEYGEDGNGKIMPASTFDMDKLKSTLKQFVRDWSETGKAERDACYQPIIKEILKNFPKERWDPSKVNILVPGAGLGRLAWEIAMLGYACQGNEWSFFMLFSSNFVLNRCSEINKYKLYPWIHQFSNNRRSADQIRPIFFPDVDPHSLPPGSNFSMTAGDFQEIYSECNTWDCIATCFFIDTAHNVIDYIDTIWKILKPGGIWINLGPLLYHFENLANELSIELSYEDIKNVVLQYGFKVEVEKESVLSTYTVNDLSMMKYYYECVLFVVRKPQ
# UniProt Q9HD20, sequence (Q9HD20 whole entry, looked up): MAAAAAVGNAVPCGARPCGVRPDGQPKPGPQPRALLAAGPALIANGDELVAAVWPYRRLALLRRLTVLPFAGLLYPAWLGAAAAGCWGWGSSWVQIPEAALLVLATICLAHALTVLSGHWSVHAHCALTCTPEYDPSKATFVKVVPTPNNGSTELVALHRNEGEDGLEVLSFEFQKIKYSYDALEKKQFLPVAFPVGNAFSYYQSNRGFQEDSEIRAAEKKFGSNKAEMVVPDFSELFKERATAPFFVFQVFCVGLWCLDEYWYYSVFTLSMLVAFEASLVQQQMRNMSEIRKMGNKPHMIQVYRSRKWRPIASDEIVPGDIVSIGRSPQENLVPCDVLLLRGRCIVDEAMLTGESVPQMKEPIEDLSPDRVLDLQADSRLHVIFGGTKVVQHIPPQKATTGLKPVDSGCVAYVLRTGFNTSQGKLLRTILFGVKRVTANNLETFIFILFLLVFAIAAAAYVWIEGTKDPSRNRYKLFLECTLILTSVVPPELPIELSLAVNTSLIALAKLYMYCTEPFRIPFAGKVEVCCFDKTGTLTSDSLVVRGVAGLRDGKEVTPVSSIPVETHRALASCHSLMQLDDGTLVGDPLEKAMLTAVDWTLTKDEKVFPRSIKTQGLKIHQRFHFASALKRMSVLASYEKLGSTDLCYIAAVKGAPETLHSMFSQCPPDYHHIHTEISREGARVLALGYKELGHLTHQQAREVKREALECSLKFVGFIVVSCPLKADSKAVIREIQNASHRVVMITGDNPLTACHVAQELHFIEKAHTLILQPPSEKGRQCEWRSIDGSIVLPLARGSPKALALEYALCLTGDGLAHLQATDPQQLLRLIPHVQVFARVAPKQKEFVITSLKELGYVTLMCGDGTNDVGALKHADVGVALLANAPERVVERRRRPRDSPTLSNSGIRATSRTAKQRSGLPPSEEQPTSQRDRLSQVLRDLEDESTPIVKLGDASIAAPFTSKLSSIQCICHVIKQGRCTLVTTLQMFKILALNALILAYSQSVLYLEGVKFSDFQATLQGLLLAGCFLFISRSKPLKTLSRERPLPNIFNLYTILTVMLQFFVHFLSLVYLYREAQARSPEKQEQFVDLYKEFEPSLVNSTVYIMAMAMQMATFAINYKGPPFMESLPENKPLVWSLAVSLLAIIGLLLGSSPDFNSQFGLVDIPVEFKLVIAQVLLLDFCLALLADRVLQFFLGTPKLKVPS
# UniProt Q96RR4, sequence (Q96RR4 whole entry, looked up): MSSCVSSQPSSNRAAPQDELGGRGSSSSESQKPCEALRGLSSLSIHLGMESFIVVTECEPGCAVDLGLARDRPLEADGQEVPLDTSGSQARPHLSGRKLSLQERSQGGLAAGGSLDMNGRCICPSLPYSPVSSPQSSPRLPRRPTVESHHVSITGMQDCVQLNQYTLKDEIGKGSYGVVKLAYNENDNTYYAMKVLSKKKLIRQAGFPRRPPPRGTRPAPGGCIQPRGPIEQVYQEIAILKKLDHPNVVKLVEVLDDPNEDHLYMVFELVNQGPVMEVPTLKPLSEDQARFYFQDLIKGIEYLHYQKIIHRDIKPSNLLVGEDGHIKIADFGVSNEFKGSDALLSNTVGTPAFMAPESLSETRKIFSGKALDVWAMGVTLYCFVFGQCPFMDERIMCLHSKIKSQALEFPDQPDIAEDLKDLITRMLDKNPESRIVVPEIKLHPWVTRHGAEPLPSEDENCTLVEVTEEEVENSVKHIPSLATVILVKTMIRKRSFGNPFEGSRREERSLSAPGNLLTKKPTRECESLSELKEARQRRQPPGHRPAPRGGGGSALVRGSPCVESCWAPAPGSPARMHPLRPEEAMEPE
# UniProt P83916, sequence (P83916 whole entry, looked up): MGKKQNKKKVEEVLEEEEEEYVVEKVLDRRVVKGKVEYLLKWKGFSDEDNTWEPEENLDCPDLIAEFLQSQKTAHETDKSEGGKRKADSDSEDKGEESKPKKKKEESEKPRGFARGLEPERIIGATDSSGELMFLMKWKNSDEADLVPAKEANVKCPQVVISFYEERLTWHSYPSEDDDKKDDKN
# UniProt Q9ULG6, sequence (Q9ULG6 whole entry, looked up): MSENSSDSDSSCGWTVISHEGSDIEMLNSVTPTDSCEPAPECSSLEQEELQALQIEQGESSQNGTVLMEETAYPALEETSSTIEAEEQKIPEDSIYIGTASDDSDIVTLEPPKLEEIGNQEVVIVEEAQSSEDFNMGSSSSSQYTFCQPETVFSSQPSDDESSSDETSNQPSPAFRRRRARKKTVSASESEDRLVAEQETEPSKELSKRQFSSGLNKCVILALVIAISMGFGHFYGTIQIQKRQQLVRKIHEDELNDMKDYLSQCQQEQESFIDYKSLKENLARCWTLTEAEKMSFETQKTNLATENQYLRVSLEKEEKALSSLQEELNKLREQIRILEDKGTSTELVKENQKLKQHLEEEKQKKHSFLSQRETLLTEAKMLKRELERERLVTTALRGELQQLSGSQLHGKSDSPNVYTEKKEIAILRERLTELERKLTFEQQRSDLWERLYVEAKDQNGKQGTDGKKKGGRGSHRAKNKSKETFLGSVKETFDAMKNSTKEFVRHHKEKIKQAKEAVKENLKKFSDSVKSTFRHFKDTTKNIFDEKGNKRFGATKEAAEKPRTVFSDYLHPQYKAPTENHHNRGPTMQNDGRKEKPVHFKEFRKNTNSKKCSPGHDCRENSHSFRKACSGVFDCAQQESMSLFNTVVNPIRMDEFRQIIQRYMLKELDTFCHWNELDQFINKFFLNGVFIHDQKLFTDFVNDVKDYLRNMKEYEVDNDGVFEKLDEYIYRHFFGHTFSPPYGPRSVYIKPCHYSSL
# UniProt O60508, sequence (O60508 whole entry, looked up): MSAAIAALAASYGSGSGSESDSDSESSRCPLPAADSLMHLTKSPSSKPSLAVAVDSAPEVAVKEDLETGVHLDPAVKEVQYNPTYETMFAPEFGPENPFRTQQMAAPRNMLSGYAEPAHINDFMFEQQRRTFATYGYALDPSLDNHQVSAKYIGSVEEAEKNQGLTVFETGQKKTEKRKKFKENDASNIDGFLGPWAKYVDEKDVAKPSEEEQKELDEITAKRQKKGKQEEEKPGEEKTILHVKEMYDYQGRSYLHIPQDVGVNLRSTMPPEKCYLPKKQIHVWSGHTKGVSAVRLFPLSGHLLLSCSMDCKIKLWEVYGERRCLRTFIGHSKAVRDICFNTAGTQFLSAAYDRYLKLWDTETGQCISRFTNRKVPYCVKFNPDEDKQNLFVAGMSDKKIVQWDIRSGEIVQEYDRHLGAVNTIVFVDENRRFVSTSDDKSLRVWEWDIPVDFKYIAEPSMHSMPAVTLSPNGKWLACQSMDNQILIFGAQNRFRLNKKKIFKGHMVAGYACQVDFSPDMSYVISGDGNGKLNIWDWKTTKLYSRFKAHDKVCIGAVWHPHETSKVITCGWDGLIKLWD
Target,log2 fold change (lapatinib),log2 fold change (pictilisib),log2 fold change (crizotinib),log2 fold change [1],log2 fold change (duvelisib),log2 fold change (gandotinib),log2 fold change (tozasertib),log2 fold change (doramapimod),log2 fold change (bafetinib),log2 fold change [2]
CCDC186 (UniProt Q7Z3E2),-0.056,-0.004,0.006,0.295 (active),0.022,-0.061,0,-0.01,-0.047,-0.064
CDC42EP4 (UniProt Q9H3Q1),0.031,0.029,-0.017,-0.047,-0.029,0.223 (active),-0.017,0.157,-0.027,0.102
CBX1 (UniProt P83916),0.052,-0.006,0.023,0.279 (active),0.03,-0.143,-0.05,-0.034,0.025,-0.138
ATP6V1B1 (UniProt P15313),-0.028,-0.028,-0.035,-0.232,-0.001,0.099,0,0.042,-0.044,0.129
CAMLG (UniProt P49069),0.009,-0.039,0.014,0.179,-0.001,-0.058,-0.037,-0.005,0,-0.12
CDC16 (UniProt Q13042),0.016,0,0.009,0.047,0.011,-0.095,0.06,0.014,-0.039,-0.057
CDK9 isoform 2 (UniProt P50750),-0.103,0.034,0.067,0.066,-0.026,0.074,-0.108,-0.02,-0.125,-0.056
CDKN1B (UniProt P46527),0.083,-0.043,0.139,0.047,-0.06,-0.161,-0.005,-0.04,-0.106,-0.059
ATP13A1 (UniProt Q9HD20),-0.115,-0.011,0.123,0.047,-0.004,-0.073,0.068,-0.053,-0.033,0.043
CBX5 (UniProt P45973),0.06,0.024,-0.023,-0.187,-0.036,0.077,0.006,0.006,-0.001,0.064
CCNC (UniProt P24863),-0.108,0.036,-0.037,0.075,0.009,-0.104,-0.025,0.332 (active),-0.123,0.015
CEP76 (UniProt Q8TAP6),-0.031,-0.073,-0.106,-0.063,0.141,0.007,0.079,0.085,-0.115,0.027
CDC123 (UniProt O75794),0.016,-0.011,-0.012,0.032,0.02,0.335 (active),-0.022,-0.032,-0.049,-0.048
BET1 (UniProt O15155),-0.051,-0.034,-0.004,-0.004,0.01,-0.006,0,0.03,-0.056,0.03
CHAF1A (UniProt Q13111),0.014,0.063,0.012,-0.054,-0.035,0.009,-0.023,0.026,-0.075,-0.005
CDC40 (UniProt O60508),-0.028,0.039,-0.053,-0.027,0,0.002,-0.038,-0.005,-0.033,0.006
CAMKK2 (UniProt Q96RR4),-0.018,0.006,0.108,0.023,0.058,0.257 (active),-0.055,0.031,0.018,-0.056
CCPG1 isoform 5 (UniProt Q9ULG6),0.114,-0.038,0.006,-0.036,0.006,-0.089,-0.021,0.036,0.035,0.108
BRD4 (UniProt O60885),0.044,0.015,-0.03,-0.06,0.013,0.019,-0.031,0.016,-0.024,-0.006
C12orf45 (UniProt Q8N5I9),-0.027,-0.031,0.042,-0.269 (active),-0.014,0.148,-0.044,-0.023,0.001,0.072
CAD (UniProt P27708),-0.023,-0.02,-0.038,-0.024,-0.011,-0.019,0,0.02,-0.052,0.07
ATE1 isoform 2 (UniProt O95260),0.021,-0.058,0.024,-0.089,-0.051,0.076,-0.003,-0.071,-0.093,0.029
ATXN2 (UniProt F8WB05),0.06,0.005,-0.023,0.087,-0.065,-0.028,0.043,-0.12,0.045,0.001
CDK13 (UniProt Q14004),-0.077,0.108,0.08,0.025,-0.006,-0.1,0.027,0.002,0.101,-0.046
CARNMT1 (UniProt Q8N4J0),0.01,-0.029,-0.131,-0.354 (active),0.018,0.038,-0.04,0.01,-0.078,0.181
ATP5PF isoform 2 (UniProt P18859),0.04,-0.088,0.054,0.591 (active),-0.021,-0.185,-0.018,-0.083,0.221,-0.19
CARHSP1 (UniProt Q9Y2V2),-0.014,-0.08,0.011,-0.053,0.003,0.047,0.003,-0.012,-0.033,0.019
CAPNS1 (UniProt P04632),0.064,0.024,0.047,-0.21,-0.015,0.15,-0.042,0.079,0.016,0.005
BCR (UniProt P11274),-0.02,-0.032,0.034,-0.064,-0.049,-0.013,0.031,-0.047,0.019,0.1
BTK isoform 2 (UniProt Q06187),-0.015,-0.041,,-0.148,0.018,0.101,-0.012,0.031,-0.043,0.178
